# Records with an inconclusive call do not appear. Entries that show only a call come without a potency. Active and inactive are the calls of the source. Calls come from the whole dose curve; as a rule, active = well fitted cell-killing curve with a large enough effect; inconclusive = small, poorly fitted or top-dose-only effect; inactive = no such curve, though single readings can be large or run the other way.
# Experiment: qHTS of pediatric cancer cell lines to identify multiple opportunities for drug repurposing: Primary screen for NB-EBc1 cells (AID 1347095)
# Conditions: NB-EBc1 neuroblastoma viability, CellTiter-Glo luminescence, 48 h; series mostly up to 46 µM
# Description: Drug repurposing or repositioning has been offered as a strategy for drug development in oncology programs. This approach has special potential for childhood cancers and other rare or orphan diseases, where the expected return on new drug development has been a disincentive to pharmaceuticals. […] In this project we exploit the poly-pharmacology of drugs to discover new indications via phenotypic screening of a panel of 19 well-characterized cell lines derived from solid tumors seen in children and adolescents. The goal is to identify approved drugs with previously unrecognized anticancer properties that has the potential to reveal new mechanisms and biological processes involved in carcinogenesis or drug resistance. We employed a titration-based paradigm (quantitative high-throughput screening or qHTS), where all compounds were tested at multiple concentrations for their effect on cell viability. Concentration-response curves (CRCs) were derived directly from the primary screen, and both potency and efficacy values were used to identify compounds with robust bioactivity profiles. We screened the NIH Chemical Genomics Center (NCGC) Pharmaceutical Collection (NPC) and Mechanism Interrogation Plate (MIPE) small molecule collections of approved and investigational compounds against these cell lines; and measured metabolically active cells after 48 hours of compound treatment as a proxy for cell viability. […] Assay Submitter: Nathalia J. Martinez, National Center for Advancing Translational Sciences, National Institutes of Health, Rockville, MD, USA; email: natalia.martinez@nih.gov Shen, M et al. Quantitative high-throughput phenotypic screening of pediatric cancer cell lines identifies multiple opportunities for drug repurposing. Oncotarget 2017 Dec 19;9(4):4758-4772. PMID 29435139.
# The cells were obtained from University of North Carolina (UNC), Pediatric Preclinical Testing Program (PPT), and Coriell Institute (CI). qHTS cell viability assay: Cells were assayed in growth media at a density of 500-1,000 cells/well. Five microliters of cells were dispensed into 1,536-well, white, solid-bottom, TC-treated plates (Greiner Bio One) using a multidrop dispenser and incubated at 37 degrees C, 5% CO2, under a humidified atmosphere for 5 hours. Twenty-three nanoliters of compounds and controls (neutral control DMSO or positive control bortezomib at final concentration of 2.3 µM) were subsequently transferred by Kalypsys pintool. For primary screens, the MIPE collection was tested at 11-point dilutions (final concentrations range from 0.78 nM to 46 µM) and the NPC collection at 8-point dilutions (final concentrations range from 0.59 nM to 46 µM). Compounds tested in follow-up screens were assayed at 11-point dilutions. Cells were incubated for 48 hours, followed by addition of 3 µL of CellTiter-Glo (Promega). After a 15 min incubation at room temperature, samples were analyzed for luminescence intensity using a ViewLux High-throughput CCD imager equipped with clear filters.
# Potency is the fitted concentration of half-maximal effect.
row,Structure (SMILES),Potency
1,Clc1cccc(Cl)c1NC1=NCCN1,inactive
2,CCOc1cc(C=C2C(=O)N(c3ccccc3)N=C2C)cc(Cl)c1OCC(=O)OC,20.9 µM (active)
3,NCCc1ccc(O)c(O)c1,inactive
4,Cc1cc(C=c2sc3nc4ccccc4n3c2=O)c(C)n1-c1ccccc1,inactive
5,CS(=O)(=O)c1cccc(CNc2nc(Nc3ccc4c(c3)CCC(=O)N4)ncc2C(F)(F)F)c1,14.8 µM (active)
6,COc1ccc(-c2oc3cc(OC)ccc3c2C(=O)c2ccc(C#N)cc2)cc1,7.43 µM (active)
7,NS(=O)(=O)c1cc2c(cc1Cl)NC=NS2(=O)=O,inactive
8,CNC[C@H](O)c1cccc(O)c1,inactive
9,Cc1[nH]c(=O)c(C#N)cc1-c1ccncc1,inactive
10,Nc1cccc(S(=O)(=O)N2CCCN(S(=O)(=O)c3ccc4c(c3)OCCO4)CC2)c1,inactive
11,CNC(=O)c1ccc(N2C(=S)N(c3ccc(C#N)c(C(F)(F)F)c3)C(=O)C2(C)C)cc1F,inactive
12,Nc1nccc(-c2ccc3noc(-c4ccc(Cl)cc4)c3c2)n1,inactive
13,COc1ccc2c3n(c(=NC(=O)c4cccnc4)nc2c1OC)CCN3,18.7 µM (active)
14,COc1ccc([C@@H]2CC(=O)c3c(O)cc(O[C@@H]4O[C@H](CO[C@@H]5O[C@@H](C)[C@H](O)[C@@H](O)[C@@H]5O)[C@@H](O)[C@H](O)[C@@H]4O)cc3O2)cc1O,inactive
15,CC1(C)SCCN(S(=O)(=O)c2ccc(OCC#CCO)cc2)[C@@H]1C(=O)NO,inactive
16,C1COC(NC(C2CC2)C2CC2)=N1,inactive
17,CC(C)OC(=O)C1=CN(C(=O)c2ccc(F)c(F)c2)CC(C)(C)c2c1[nH]c1ccccc21,inactive
18,COc1c(Cl)cc2c([nH]c3cnccc32)c1NC(=O)c1cccnc1C,inactive
19,Cc1ccc(NC(=O)c2cccc(C(C)(C)C#N)c2)cc1Nc1ccc2ncn(C)c(=O)c2c1,5.26 µM (active)
20,O=C1CCCC2=C1C(c1[nH]ncc1Cl)N=C(Nc1nc3ccccc3o1)N2 (stereo not given),inactive

row,Structure (SMILES),Potency
1,CC(C[N+](C)(C)C)OC(N)=O (stereo not given),inactive
2,Nc1ncnc2nc(-c3ccc(N4CCOCC4)nc3)cc(-c3cccc(Br)c3)c12,inactive
3,Cc1cc(SCc2sc(-c3ccc(C(F)(F)F)cc3)nc2C)ccc1OCC(=O)O,inactive
4,COc1cc(Nc2ncc3c(n2)-c2ccc(Cl)cc2C(c2c(F)cccc2OC)=NC3)ccc1C(=O)O,0.0332 µM (active)
5,CCOc1cc(C(=O)Nc2ccc(Cl)c(-c3nc4ccccc4[nH]3)c2)cc(OCC)c1OCC,inactive
6,N#Cc1ccc(C(c2ccc(C#N)cc2)n2cncn2)cc1,inactive
7,CC(C)(Sc1ccc(CCN(CCCCC2CCCCC2)C(=O)NC2CCCCC2)cc1)C(=O)O,20.9 µM (active)
8,Cc1c(C)c2c(c(C)c1O)CCC(C)(COc1ccc(CC3SC(=O)NC3=O)cc1)O2 (stereo not given),inactive
9,Cc1ccccc1C(C(=O)NC1CCCC1)N(C(=O)Cn1cnc2ccccc21)c1cccc(F)c1 (stereo not given),inactive
10,O=C1[C@H](Cc2ccc(O)cc2)N2C(=O)CCN(C(=O)NCc3ccccc3)[C@H]2CN1Cc1cccc2ccccc12,14.8 µM (active)
11,O=c1ncn2nc(Sc3ccc(F)cc3F)ccc2c1-c1c(Cl)cccc1Cl,inactive
12,COc1ccccc1-c1cccc(-c2c(O)c3cc(C#N)c(Cl)cc3[nH]c2=O)c1,7.62 µM (active)
13,O=C1CCC(N2C(=O)c3ccccc3C2=O)C(=O)N1 (stereo not given),inactive
14,NC(=O)c1ccc(-c2nc(-c3ccc4c(c3)OCO4)c(-c3ccccn3)[nH]2)cc1,inactive
15,CCCc1nc2c(C)cc(-c3nc4ccccc4n3C)cc2n1Cc1ccc(-c2ccccc2C(=O)O)cc1,inactive
16,Clc1ccc(Nc2nnc(Cc3ccncc3)c3ccccc23)cc1,inactive
17,COc1ccc(C2=N[C@H](c3ccc(Cl)cc3)[C@H](c3ccc(Cl)cc3)N2C(=O)N2CCNC(=O)C2)c(OC(C)C)c1,0.743 µM (active)
18,CC(c1cc2ccccc2s1)N(O)C(N)=O (stereo not given),inactive
19,CN(C)C(=O)c1ccc(S(=O)(=O)c2ccc(NC(=O)[C@@](C)(O)C(F)(F)F)c(Cl)c2)cc1,inactive
20,c1ccc([C@H]2CN3CCSC3=N2)cc1,inactive
